# Results from PubChem BioAssay AID1817 (Sanford-Burnham Center for Chemical Genomics, 2009).
# Several values for one entry are separate records, joined by “and”; a condition that tells them apart may be missing. Equal values may be shown once. Out of some 290,000 compounds screened, about 50 (0.02%) were called active.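 The calls were made as follows: active = displacement of at least 50% at 20 µM, with a fluorescence ratio check between 0.3 and a set limit; inactive = the rest.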 Only a selection was taken, and actives are over-represented in it overall. Potency and affinity values are given separately.
# Target: E3 ubiquitin-protein ligase SIAH1 (Homo sapiens) (UniProt Q8IUQ4)
# Sequence (Q8IUQ4 whole entry, looked up): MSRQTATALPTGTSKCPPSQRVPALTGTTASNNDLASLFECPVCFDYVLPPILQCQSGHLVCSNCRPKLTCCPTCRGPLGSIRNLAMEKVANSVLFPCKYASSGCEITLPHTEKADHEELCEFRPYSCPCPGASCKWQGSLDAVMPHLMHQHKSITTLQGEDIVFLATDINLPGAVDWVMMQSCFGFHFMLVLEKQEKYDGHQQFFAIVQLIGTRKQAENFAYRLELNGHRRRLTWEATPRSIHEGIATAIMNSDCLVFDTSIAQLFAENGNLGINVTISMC
# Assay: Siah-1 peptide-binding antagonists, primary screen, biochemical, fluorescence polarization, rhodamine-plectin, uHTS (AID 1817);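 also: plate controls were Siah plus tracer with DMSO for no effect and tracer alone without Siah for full effect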
# Conditions: Siah-1 / rhodamine-plectin peptide fluorescence polarization; at 20 µM; hits give high values
row,Structure (SMILES),displacement
1,O=C(Nc1ccc(Nc2ccncc2)cc1)c1ccc([N+](=O)[O-])cc1,2.7% (inactive)
2,CC1CCc2onc(C(=O)NCc3ccco3)c2C1 (stereo not drawn),3.6% (inactive)
3,COc1ccc(-c2cc(C(=O)N3CCc4ccccc4C3)no2)cc1,0.3% (inactive)
4,CC(C)(C)c1nnc(N/N=C/c2ccc(O)cc2)n(N)c1=O,18.4% (inactive)
5,O=C(Nc1ccc(S(=O)(=O)N2CCOCC2)cc1)c1ccc(S(=O)(=O)N2CCOCC2)cc1,-5.8% (inactive)
6,O=C(/C=C/c1ccc(OCCCF)cc1)NCc1ccc(Cl)cc1,33.7% (inactive)
7,Cn1cc(NC(=O)OCc2ccc(Cl)cc2)c(C(F)(F)F)n1,1.5% (inactive)
8,O=C(C1CCN(S(=O)(=O)c2ccc(F)cc2)CC1)N1CC=C(c2ccccc2)CC1,3% (inactive)
9,CC(C)(C)c1nnc(N/N=C/c2ccccc2)n(N)c1=O,51.9% (active)
10,O=C(CN1C(=O)N/C(=C\c2ccccc2OCc2ccc(C(=O)O)cc2)C1=O)Nc1ccc(F)cc1,1.1% (inactive)
11,O=C(NC1CCCC1)c1ccc(COc2ccccc2Br)o1,2.7% (inactive)
12,Cc1cc(C)n2nnnc2c1C#N,1.6% (inactive)
13,CN(CC(=O)Nc1cccc(F)c1)C(=O)c1ccc(-c2ccc(Cl)cc2)o1,4.6% (inactive)
14,CCOC(=O)c1ccc(-n2c(O)c(/C=N/NC(=O)C3COc4ccccc4O3)c3ccccc3c2=O)cc1 (stereo not drawn),-6% (inactive)
15,COc1ccc(N2CCN(C(C)C(=O)N3CCc4ccccc43)CC2)cc1 (stereo not drawn),-5.4% (inactive)
16,COc1ccc(/C=c2\s/c(=C(/C#N)C(=O)NCc3ccco3)n(-c3ccccc3)c2=O)cc1,21.4% (inactive)
17,COc1cc([N+](=O)[O-])ccc1NC(=S)Nc1cccc(C(=O)O)c1,-2.6% (inactive)
18,COc1ccc2c(c1O)C(=O)c1ccccc1C2=O,2.4% (inactive)
19,CCC(NC(=O)CCc1c(C)c2cc3c(C)c(C)oc3cc2oc1=O)C(=O)N[C@@H](Cc1ccccc1)C(=O)O (stereo partly drawn),34.5% (inactive)
20,CCc1nnc(NS(=O)(=O)c2ccc(NC(=S)NC(=O)/C=C/c3ccc([N+](=O)[O-])cc3)cc2)s1,12.8% (inactive)
21,COc1cc(S(=O)(=O)NC(C)C)ccc1Cl,3% (inactive)
22,Oc1ccc(/C=N/Nc2cccc3cccnc23)c(O)c1,-3.9% (inactive)
23,O=C(O)c1ccc(NS(=O)(=O)c2ccc(C(=O)Nc3ccccc3)cc2)cc1,-5.7% (inactive)
24,Cc1ccc(-n2ncc3c(NNC(=O)c4ccco4)ncnc32)cc1C,3% (inactive)

row,Structure (SMILES),displacement
1,CC(NC(=O)C1CCCN(S(=O)(=O)c2cccs2)C1)c1ccccc1 (stereo not drawn),0.2% (inactive)
2,C/C(=N\NC(=O)c1nnn(-c2nonc2N)c1CN1CCCCC1)c1ccccc1O,-0.3% (inactive)
3,Cc1[nH]c2ccccc2c1C(=O)CSc1nc2ccccc2[nH]1,-0.5% (inactive)
4,COc1cc(/C=C(\C#N)c2nc(-c3cc4ccccc4oc3=O)cs2)ccc1O,2.9% (inactive)
5,Cc1oc2c(C)c3oc(=O)c(CC(=O)N[C@@H](CC(C)C)C(=O)N[C@@H](Cc4ccccc4)C(=O)O)c(C)c3cc2c1C,30.3% (inactive)
6,Cc1ccc(NC(=O)Nc2cnccn2)cc1,-0.7% (inactive)
7,CCc1nnc(NS(=O)(=O)c2ccc(NC(=S)NC(=O)/C=C/c3ccc(F)cc3)cc2)s1,12.9% (inactive)
8,CN1C(=O)NC(c2cccc([N+](=O)[O-])c2)C2=C1CCCC2=O (stereo not drawn),3% (inactive)
9,CCc1nnc(NS(=O)(=O)c2ccc(NC(=S)NC(=O)/C=C/c3cccs3)cc2)s1,15.5% (inactive)
10,COc1ccc(OC)c(-c2c3cc(O)c(=O)cc-3oc3cc(O)c(O)cc23)c1,58.5% (inactive)
11,C=CCc1cccc2cc(C(=O)Nc3ccc(NC(C)=O)cc3)c(=O)oc12,9.1% (inactive)
12,COc1ccccc1N(CC(=O)NCCSc1ccc(Cl)cc1)S(C)(=O)=O,-0.3% (inactive)
13,Cc1cccc(C)c1NC(=O)C1CCCN1S(=O)(=O)c1ccc2c(c1)n(C)c(=O)c(=O)n2C (stereo not drawn),2.2% (inactive)
14,O=C(Nc1ccc(Nc2ccncc2)cc1)c1ccc(Nc2ccnc3ccc([N+](=O)[O-])cc23)cc1,60% (active)
15,O=C(NCc1ccco1)/C(=C\c1ccc(F)cc1)NC(=O)c1ccco1,5.4% (inactive)
16,CCOCCCNc1nc2c(C)cccn2c(=O)c1/C=C1\SC(=S)N(C(C)CC)C1=O (stereo not drawn),53.2% (active)
17,CC(C)CNS(=O)(=O)c1ccc(CC(C)C)cc1,1.9% (inactive)
18,O=C(NN1C(=O)C2C(C1=O)C1C=CC2C12CC2)c1ccncc1 (stereo not drawn),0.7% (inactive)
19,O=C(Nc1ccc(Br)cc1)c1ccc(N2C(=O)C3CCCCC3C2=O)cc1 (stereo not drawn),-1% (inactive)
20,CC(C)CC(c1nnnn1C(C)C)N1CCN(c2cccc(Cl)c2)CC1 (stereo not drawn),-5.9% (inactive)
21,O=[N+]([O-])c1cc(Cc2ccccc2)cc(C=Nc2ccc(N3CCOCC3)cc2)c1O,50% (active)
22,O=C(COC(=O)c1ccc2c(c1Cl)C(=O)c1ccccc1C2=O)NC1CCCCC1,-2.2% (inactive)
23,O=C(N/N=C/c1cccnc1)c1ccc2c(c1)OCCO2,-2.3% (inactive)
24,COCCNC(=O)/C(C#N)=C/c1ccc(OCc2ccc(F)cc2)cc1,-1.7% (inactive)

row,Structure (SMILES),displacement
1,COc1ccc(OCC(O)CNC(=O)c2ccccc2C(=O)O)cc1 (stereo not drawn),8.1% (inactive)
2,C=CCn1c(SCCC)nc(O)cc1=O,3% (inactive)
3,COC(=O)C(C(=O)OC)C(c1ccccc1)C(C(=O)c1ccccc1)[N+](=O)[O-] (stereo not drawn),2% (inactive)
4,O=C(Nc1ccc(S(=O)(=O)N2CCOCC2)cc1)c1ccc(F)cc1,10.6% (inactive)
5,CCCOc1ccc(C(=O)CCC(=O)OCC(=O)Nc2cc(C)on2)cc1,-2.7% (inactive)
6,CN1CCN(C(=O)c2cn(-c3ccccc3)nc2-c2cccnc2)CC1,-0.3% (inactive)
7,Cc1cccc(C(=O)NC(C(=O)Nc2nc(-c3ccccn3)cs2)C(C)C)c1 (stereo not drawn),-2.5% (inactive)
8,CC(C)(C)C(=O)Nc1ccc(C(=O)Nc2cccc(Oc3ccc(C(=O)O)c(C(=O)O)c3)c2)cc1,24% (inactive)
9,O=c1cc2oc3cc(O)c(O)cc3c(-c3ccccc3O)c-2cc1O,83.3% (active)
10,O=C(O)CCNc1cc(N2CCN(C(=O)c3ccco3)CC2)c2noc3c2c1C(=O)c1ccccc1-3,63% (inactive)
11,N#Cc1ccc(NC(=O)CNc2cc(S(=O)(=O)N3CCOCC3)ccc2NCC2CCCO2)cc1 (stereo not drawn),-0.4% (inactive)
12,CCn1c(SC(C)C(=O)O)nnc1-c1cccnc1 (stereo not drawn),-1.4% (inactive)
13,CN1C(=O)NC(c2ccccc2[N+](=O)[O-])C2=C1CC(C)(C)CC2=O (stereo not drawn),4.2% (inactive)
14,O=C(NCc1ccccn1)C1CCN(S(=O)(=O)N2CCCC2)CC1,3.2% (inactive)
15,CCOC(=O)c1[nH]c2ccccc2c1NC(=O)c1ccc(S(=O)(=O)N2CCCCC2)cc1,-3.4% (inactive)
16,Cc1ccc(N(C)S(=O)(=O)c2cc3c(cc2C)NC(=O)CO3)cc1,-1% (inactive)
17,CN(c1ccccc1)c1ccc(/C=c2\s/c(=C(/C#N)C(=O)C(C)(C)C)n(Cc3ccco3)c2=O)cc1,102% (active)
18,Cc1ccc(NC2=CC(=O)C(=O)c3ccccc32)cc1,3.3% (inactive)
19,CCc1nc(Cl)c(C#N)c2c1CCCC2,3.8% (inactive)
20,CCN(CC)CCOC(=O)c1ccc(N/C=C(/C#N)c2nc(-c3ccc(OC)cc3)cs2)cc1,8.3% (inactive)
21,O=C(Nc1ccc(S(=O)(=O)Nc2nccs2)cc1)/C(=C/c1ccccc1Cl)NC(=O)c1ccccc1,54.4% (active)
22,CCCn1c(=O)c(C(=O)NCc2ccncc2)c(O)c2ccccc21,8.4% (inactive)
23,CC(SCc1ccccc1)C(=O)Nc1ccccc1Br (stereo not drawn),-6.3% (inactive)
24,CCCCNC1=CC(=O)C(=O)c2ccccc21,60% (active)

row,Structure (SMILES),displacement
1,COc1cc2ncnc(NCc3ccccc3C)c2cc1OC,4.9% (inactive)
2,CCCn1c(=C(C#N)C#N)s/c(=C2\C=Cc3ccccc3N2CC)c1=O,65.1% (active)
3,CC(C)N1CCC(N2CCN(C/C=C/c3ccc(F)cc3)CC2CCO)CC1 (stereo not drawn),12% (inactive)
4,O=C(NN1C(=O)C2C3C=CC(C3)C2C1=O)c1ccncc1 (stereo not drawn),3.2% (inactive)
5,Cc1cc(CN(C)C(=O)CC2C(=O)NCCN2Cc2ccc(-c3ccccc3)cc2)on1 (stereo not drawn),-0.5% (inactive)
6,CC1=C(C#N)c2nc(N)c(C#N)c(C)c2/C1=C\c1ccc(OCC(=O)O)c(Cl)c1,0% (inactive)
7,CC1=C(C#N)c2nc(N)c(C#N)c(C)c2/C1=C\c1ccc(C)cc1,-2.8% (inactive)
8,Cc1ccc(/C=c2\s/c(=C(/C#N)C(=O)N3CCCC3)n(Cc3ccco3)c2=O)s1,-3% (inactive)
9,COc1ccccc1NC(=O)CN(Cc1ccco1)C(=O)c1ccc(-n2nc(C)cc2C)cc1,-1.4% (inactive)
10,COC(=O)c1ccc2c(=O)n(CCCN3CCCC3=O)c(=S)[nH]c2c1,-3.7% (inactive)
11,O=c1[nH]c(-c2ccccc2Cl)nc2c1sc(=S)n2-c1ccccc1,2.3% (inactive)
12,O=c1ccc2cc(S(=O)(=O)N3CCN(c4ccc(Cl)cc4)CC3)ccc2o1,-0.9% (inactive)
13,Cc1c2cc(O)c(=O)cc-2oc2cc(O)c(O)cc12,70.1% (inactive) and 99.1% (inactive)
14,C[C@@H](C[C@@H](O)[C@H](O)C(C)(C)O)[C@@H]1CC[C@]2(C)C3=CC[C@H]4C(C)(C)C(=O)CC[C@]4(C)[C@H]3CC[C@@]12C,2.8% (inactive)
15,Cc1nc(N)sc1-c1csc(Nc2ccccn2)n1,-1.4% (inactive)
16,CCOCCCNc1nc2c(C)cccn2c(=O)c1/C=C1\SC(=S)N(CC(C)C)C1=O,-1.2% (inactive)
17,CCc1nnc(NS(=O)(=O)c2ccc(NC(=S)NC(=O)/C=C/c3ccc(OC)cc3)cc2)s1,51.9% (active)
18,COc1ccc(C2=[N+]([O-])C(C)(C)C(c3ccccc3)=N2)cc1,6.6% (inactive)
19,COCCNC(=S)N(CCc1c(C)[nH]c2ccc(C)cc12)Cc1ccco1,1.4% (inactive)
20,CC(=O)Nc1ccc(C(=S)NCCCO)cc1,-4.5% (inactive)
21,CC1=C([N+](=O)[O-])C(c2ccccc2)NC(=O)N1 (stereo not drawn),-5.5% (inactive)
